Gli-Sufu block – Gli-Sufu pathway antagonism | Sufu-KO-LIGHT fibroblasts, Gli luciferase reporter luminescence | inhibition, % at 5 µM | hit rate 0.74% among 340,000 | AID 588413;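 active = inhibition above about 55%, limit read from the data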;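 also: 0% = DMSO-treated cells and 100% = wells with medium but no cells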
Mdm2 MdmX PPI – disrupts the human Mdm2-MdmX interaction; inhibition, % at 8 µM; hit rate 3% among 330,000; SaOS-2 split-luciferase Mdm2/MdmX complementation, luminescence; O15151+Q00987; AID 485346;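 active = inhibition of at least 50% at 8 µM in the primary screen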
Target sequence (O15151 whole entry, looked up): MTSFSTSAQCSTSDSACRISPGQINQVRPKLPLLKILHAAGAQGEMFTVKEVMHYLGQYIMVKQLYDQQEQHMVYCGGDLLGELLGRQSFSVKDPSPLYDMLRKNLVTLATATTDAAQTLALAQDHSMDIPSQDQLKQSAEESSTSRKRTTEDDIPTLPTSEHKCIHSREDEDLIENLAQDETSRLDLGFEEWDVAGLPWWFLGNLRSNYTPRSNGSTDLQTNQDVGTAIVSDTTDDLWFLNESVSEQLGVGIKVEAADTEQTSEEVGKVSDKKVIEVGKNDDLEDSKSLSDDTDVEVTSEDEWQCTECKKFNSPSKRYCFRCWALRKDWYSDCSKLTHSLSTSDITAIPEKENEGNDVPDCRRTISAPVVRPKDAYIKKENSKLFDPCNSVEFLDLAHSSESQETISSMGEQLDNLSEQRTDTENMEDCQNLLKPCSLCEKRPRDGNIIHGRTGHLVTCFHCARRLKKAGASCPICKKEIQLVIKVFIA
Target sequence (Q00987 whole entry, looked up): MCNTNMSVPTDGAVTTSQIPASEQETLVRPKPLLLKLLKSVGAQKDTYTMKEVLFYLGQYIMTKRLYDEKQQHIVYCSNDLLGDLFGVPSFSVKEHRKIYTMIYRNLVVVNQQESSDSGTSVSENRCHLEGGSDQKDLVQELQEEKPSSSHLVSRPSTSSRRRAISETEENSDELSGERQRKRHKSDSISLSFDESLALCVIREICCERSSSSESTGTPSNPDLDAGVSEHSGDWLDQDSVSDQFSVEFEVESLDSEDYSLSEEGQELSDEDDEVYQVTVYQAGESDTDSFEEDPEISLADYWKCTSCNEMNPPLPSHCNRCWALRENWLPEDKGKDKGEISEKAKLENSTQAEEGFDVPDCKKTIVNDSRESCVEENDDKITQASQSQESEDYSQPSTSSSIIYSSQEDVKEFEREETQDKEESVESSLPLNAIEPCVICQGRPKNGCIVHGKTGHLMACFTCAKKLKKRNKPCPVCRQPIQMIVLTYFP
Shn3 3UTR inh – Schnurri-3 reporter inhibition in Clone20 osteoblasts; inhibition, % at 12.5 µM; hit rate 0.52% among 360,000; AID 588674; Clone20 osteoblast Shn3 3'UTR firefly luciferase, 24 h;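 active = mean inhibition of at least 75% with every replicate also reaching 75%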;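 also: 0% = median of neutral control wells and 100% = pilot-screen positive control compound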
697 NFkB inh – lowers PMA/ionomycin-induced NF-kB signal in 697 B cells; 697 B-cell NF-kB luciferase reporter, 16 h; hit rate 0.33% among 330,000; inhibition, % at 4 µM; in the data active = inhibition above about 35%
Jurkat NFkB inh – inhibitors of the PMA/ionomycin-induced NF-kB reporter in Jurkat cells | PMA/ionomycin-induced NF-kB luciferase reporter, luminescence | inhibition, % at 4 µM | hit rate 0.53% among 330,000 | AID 435003; in the data active = inhibition above about 50%
697 NFkB conf – lowers PMA/ionomycin-induced NF-kB signal in 697 B cells; shares compounds with 697 NFkB inh; 697 B-cell NF-kB luciferase, 16 h; inhibition, % at 4 µM; hit rate 35% among 2,000; AID 449746; in the data active = inhibition mostly above about 28%, no sharp cut-off; inactive = mostly below about 22%
Mdm2-MdmX conf – confirmation of human Mdm2/MdmX interaction inhibitors; inhibition, % at 8 µM; shares compounds with Mdm2 MdmX PPI; AID 489028; Mdm2-MdmX binding, luminescent assay; hit rate 55% among 10,000; in the data active = inhibition above about 40%
Full FLuc ctr – inhibits full-length luciferase, flagging false Mdm2/MdmX hits. SaOS-2 full-length luciferase counterscreen, luminescence. shares compounds with Mdm2 MdmX PPI. hit rate 77% among 6,200. inhibition, % at 8 µM. AID 504607;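 active = mean inhibition at 8 µM reaching about 37%, which flags the compound as non-specific, limit read from the data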;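 also: p53-null SaOS-2 cells with luciferase driven by a doxycycline-inducible promoter; compound on cells about two nights before reading with doxycycline added after day one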
Numbers without * were called inactive; i = inactive; . = not tested or not shown. An excerpt weighted towards active compounds, which were near 3.8% of everything screened.

SMILES	Gli-Sufu block	Mdm2 MdmX PPI	Shn3 3UTR inh	697 NFkB inh	Jurkat NFkB inh	697 NFkB conf	Mdm2-MdmX conf	Full FLuc ctr
Cc1c(O)ccc(/C=N/Nc2ncccc2[N+](=O)[O-])c1O	-108	-65	55	-371	-131	-278	.	.
Cc1ccc(NC(=O)[C@H](Cc2c[nH]c3ccccc23)NC(=O)[C@@H]2Cc3ccccc3CN2)c(C)c1	-3	97*	11	i	-48	-5	82*	49*
CC(C)c1nc(CNC(=O)C2CCC(=O)N(CCc3ccc(Cl)cc3)C2)no1 (centres undefined)	12	18	12	2	2	.	.	.
COCCn1nnnc1C(c1cccs1)N1CCN2CCCC2C1 (centres undefined)	8	-26	-5	10	-2	.	.	.
CC1(C)Cc2c(ccc3ccccc23)C(c2cc3ccccc3oc2=O)=N1	11	24	-6	-42	-9	.	.	.
O=C(COC(=O)[C@@H]1CC(O)CN1S(=O)(=O)c1ccc2c(c1)OCCO2)Nc1cc(F)ccc1F (some centres undefined)	5	4	-13	14	2	.	.	.
Cc1cc(=O)[nH]c2c(C)cc(S(=O)(=O)N3CCCCC3)cc12	30	70*	-4	43*	-3	36*	54*	89*
N#Cc1cccc(NC(=O)CSc2nnc(C3CC3)n2C2CC2)c1	8	8	-4	18	8	.	.	.
Cc1ccoc1C(=O)Nc1ccc(CC(=O)O)cc1	31	-2	39	66*	38	60*	.	.
CCO[C@@H]1OC(C(=O)O)=C[C@H](c2coc3ccccc3c2=O)[C@H]1CCCO	22	13	-23	18	3	.	.	.
C[C@H](CO)N1C[C@H](C)[C@@H](CN(C)Cc2ccc3c(c2)OCO3)Oc2ccc(NC(=O)Cn3cnnn3)cc2C1=O	-40	-14	-19	18	14	.	.	.
Cc1cc(NC(=O)c2cc(-c3ccc(O)cc3)on2)no1	-35	-47	-44	-30	-31	.	.	.
CC(C)(C)c1ccc(/C=C2\SC(=O)N(CCNC(=O)c3cccc(S(=O)(=O)N4CCOCC4)c3)C2=O)cc1	38	70*	39	-408	-85	-258	76*	86*
COC(=O)Nc1sccc1C(=O)Nc1sccc1C(=O)OC	-1	61*	-29	39*	2	-3	12	.
CN(C(=O)CCNC(=O)Cn1cnc2ccccc2c1=O)c1ccccc1F	-23	7	3	-4	-13	.	.	.
COc1ccc(-n2nc3c(N4CCC(C(=O)NCc5ccco5)CC4)nnc(C)c3c2C)cc1	7	33	11	6	0	.	.	.
N/C(=N\OC(=O)c1ccc(Cl)cc1Cl)c1ccc(Cl)cc1	1	53*	-14	-260	-93	-177	50*	146*
Cc1[nH]n(-c2ccccc2)c(=O)c1/C=N/NC(=O)c1ccc(O)cc1O	-1	-18	-5	-9	-27	.	.	.
CCCOc1c(OC)cccc1C1CC(=O)Nc2cc(OC)c(OC)c(OC)c21 (centres undefined)	14	43	0	18	-10	.	.	.
CCN(CC)C(=O)C1=C(C)N(Cc2ccc(C(C)(C)C)cc2)C(=O)C(CC(=O)NC2CC2)C1 (centres undefined)	.	.	1	.	.	.	.	.
COc1ccc(/C=C2/SC(=S)N(CCCC(=O)Nc3ccc(O)cc3)C2=O)cc1OC	12	90*	-3	45*	-19	43*	48*	30
CCn1cc(C(=O)NCCCN2CC(C)CC(C)C2)c(=O)c2cc(S(=O)(=O)N(C)C)ccc21 (centres undefined)	-2	11	10	0	-5	.	.	.
O=C(NCc1cccnc1)c1cccn2c(=O)c3sccc3nc12	1	11	-2	38*	-7	27	.	.
Cc1cccc(NC(=O)[C@H](Cc2c[nH]c3ccccc23)NC(=O)[C@@H]2Cc3ccccc3CN2)c1	-48	95*	3	i	-65	1	79*	27
O=C(Nc1ccc2c(c1)CCCN2C(=O)c1ccccc1)c1ccccc1Br	-9	79*	2	-333	-13	-180	46*	77*
SMILES	Gli-Sufu block	Mdm2 MdmX PPI	Shn3 3UTR inh	697 NFkB inh	Jurkat NFkB inh	697 NFkB conf	Mdm2-MdmX conf	Full FLuc ctr
O=C(N/N=C/c1sc(N2CCOCC2)nc1-c1ccccc1)c1ccccc1F	-1	18	.	40*	6	21	.	.
COc1ccc(Nc2nccc(-c3ccc(C#N)cc3)n2)cc1	-2	26	11	15	-4	.	.	.
CCOC(=O)N1CCN(C(=O)c2ccc(Cn3c(=S)[nH]c4cc(OCC)c(OCC)cc4c3=O)cc2)CC1	13	54*	70	37*	21	-4	31	.
COc1ccc([N+](=O)[O-])cc1NCc1ccccc1C	-12	17	-2	-41	-26	.	.	.
C=C1c2cccc(C(F)(F)F)c2O[C@H](C(=O)OCC)[C@H]1OC	-12	-1	-32	-3	.	.	.	.
Cc1ccc(NC(=O)CSc2nc(O)c(Cc3ccccc3)c(=O)n2-c2ccccc2)cc1	-5	5	-14	-17	7	.	.	.
CCOC(=O)N1CCC(NC(=O)c2cc3c(-c4ccc(OC)c(OC)c4)nn(C)c3s2)CC1	9	29	27	41*	-6	25	.	.
Nc1c(C(=O)CSc2nc3ccccc3o2)c(=O)[nH]c(=O)n1C1CC1	-15	80*	-23	-323	-40	-334	19	.
CC(C)c1ccc2oc(=O)cc(CN3CCCCC3)c2c1	7	19	15	14	-14	.	.	.
CCOC(=O)/C(C#N)=C\c1cc(C)n(-c2ccccc2)c1C	2	56*	8	-286	-126	-106	79*	155*
O=C(Oc1ccnc2cc(Cl)ccc12)N1CCCCCC1	-23	67*	7	38*	15	14	39	30
Cn1nnnc1Sc1ncnc2scc(-c3ccc([N+](=O)[O-])cc3)c12	25	99*	81	-399	44	-197	100*	50*
COc1ccc(OC)c(NC(=O)c2nc(S(=O)(=O)Cc3ccccc3)ncc2Cl)c1	34	100*	97*	-441	49	-203	93*	51*
COc1ccc(OC)c(C2CC(=O)Nc3cc(OC)c(OC)c(OC)c32)c1 (centres undefined)	24	56*	-32	35*	-5	43*	32	.
Cc1ccc(C2(c3ccc(C)cc3)CC2C(=O)Nc2ccc([N+](=O)[O-])cc2O)cc1 (centres undefined)	22	96*	78	97*	23	97*	93*	49*
CC(C)NC(=O)C1(C)CCCCN1Cc1ccc(OCc2ccccc2)cc1 (centres undefined)	.	.	51	.	.	.	.	.
COc1cccc2c1C(=O)O/C2=C/c1ccc2c(c1)OCO2	.	6	16	-342	-63	-446	.	.
Cc1csc(C(C)N(C)C(=O)c2ccc(OC3CCN(Cc4ccccn4)CC3)cc2)n1 (centres undefined)	26	-6	24	-13	10	.	.	.
C[C@H](NC(=O)c1ncn(Cc2ccccc2)c1C(=O)N[C@@H](C)c1ccccc1)c1ccccc1	0	31	21	-10	-9	.	.	.
COc1ccc2[nH]c3nc(SC(C)C)nnc3c2c1	-130	-24	-22	-328	-130	-343	.	.

Screening data: PubChem BioAssay, several laboratories
